The entries come from a sample that favours hits as a whole.
NOMO-1 viab – STK33 inhibitor candidate reducing NOMO-1 cell viability; inhibition, % (test concentration not listed); 37,000 compounds, 7.5% hits; NOMO-1 AML viability, CellTiter-Glo luminescence, 72 h; in the data active = inhibition above about 80%
MITF inhib – blocks MITF activity; TRPM1 promoter luciferase, luminescence, 24 h; inhibition, % (no concentration beside the values); 37,000 compounds, 0.28% hits; in the data active = inhibition above about 85%;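 note: human melanocyte line stably carrying TRPM1 promoter luciferase reporter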
U2OS ROS induce – raises reactive oxygen species in U2OS cancer cells | U2OS ROS induction, H2DCF-DA fluorescence | ROS induction (% of piperlongumine), % at 10 µM | 46,000 compounds, 2% hits; in the data active = ROS induction above about 79%, passing the limit was not always enough;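 note: 0% = DMSO vehicle median and 100% = reference compound median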
PD-1 reverse act – activators reversing PD-1 mediated T-cell inhibition; activation, % (test concentration not listed); 29,000 tested, under 10 active; primary human CD4 T cells, PD-L1 beads, CellTiter-Glo 96 h; call rule not given here;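 note: 0% = median vehicle wells and 100% = positive control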
YB-1 expression – YB-1 expression inhibition. U2OS, qRT-PCR YB-1 vs CDIP delta delta Cp, 16 h; hits give high values; zero = DMSO, each unit about twofold. delta delta Cp (YB-1 minus CDIP) (no concentration beside the values). 30,000 compounds, 0.37% hits;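 active = delta delta Cp rounded down to an integer at or above 3, about 3 SD of DMSO wells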;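 note: higher means less YB-1 transcript or more CDIP transcript relative to DMSO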
Active calls of the source: *; u = inconclusive; x = no result shown.

SMILES	NOMO-1 viab	MITF inhib	U2OS ROS induce	PD-1 reverse act	YB-1 expression
C[C@H](CO)N1C[C@H](C)[C@H](CN(C)S(=O)(=O)c2ccc(F)cc2)Oc2ncc(-c3cccc(C(F)(F)F)c3)cc2C1=O	x	x	116.3*	x	-0.0637
OC1c2ccccc2-c2c3c(cc4c2C1NCC4)OCO3 (configuration not stated)	64.7	27.9	10.0	3.2	-0.739
Cc1ccc(OC(=O)OCSc2nn[nH]n2)cc1	119.3*	21.3	1.4	-10.4	-0.405
C[C@H](CO)N1C[C@H](C)[C@@H](CN(C)Cc2ccc3c(c2)OCO3)Oc2ccc(NC(=O)C3CCCCC3)cc2C1=O	21.8	-5.7	59.0	-0.6	-0.0565
COC(=O)CSc1nnc(-c2sc3ccccc3c2Cl)n1-c1ccc(OC)cc1	84.9*	-15.3	u	-2.2	x
O=C(CSc1nccc(=O)[nH]1)Nc1cccc(C(F)(F)F)c1	30.9	-2.0	0.0	-0.8	x
Cc1ccc(C(C)C)c(OCC(=O)Nc2ccccc2C#N)c1	17.0	11.7	16.0	-3.7	x
COc1ccc(CN(C)C[C@@H]2Oc3ccc(NC(=O)Nc4ccc(C(F)(F)F)cc4)cc3CC(=O)N([C@H](C)CO)C[C@@H]2C)cc1	118.3*	32.0	6.2	-1.1	9.71*
Cc1ccc(S(=O)(=O)Nc2ccc3c(c2)CC(=O)N([C@@H](C)CO)C[C@@H](C)[C@@H](CN(C)Cc2ccc(-c4ccccc4)cc2)O3)cc1	123.8*	48.9	5.1	-3.1	0.214
O=C(NCc1ccccc1)[C@@]1(CCS(=O)(=O)c2ccccc2)N=C(c2ccc(OCCCO)cc2)O[C@H]1c1ccccc1	x	x	78.3*	x	-0.331
C[C@]12CCC3c4ccc(O)cc4CC[C@H]3C1CC[C@H]2O (some centres not stated)	96.4*	13.0	-5.2	-2.2	0.379
COc1ccc2c(c1)OCC(Cc1ccc(OC)c(OC(C)=O)c1)C2=O (configuration not stated)	107.9*	4.1	19.6	x	-0.0622
Oc1c(C(Nc2cccc(Cl)c2)c2cccnc2)ccc2cccnc12 (configuration not stated)	114.9*	37.2	-9.8	-3.8	-0.154
O=C1O[C@H](c2ccccc2)[C@H](c2ccccc2)N2[C@H]1[C@@H](C(=O)NC[C@H](O)c1ccccc1)[C@]1(C(=O)Nc3ccc(C#CC4(O)CCCCCC4)cc31)[C@H]2c1ccccc1OCCO	x	x	27.5	x	-0.496
N#Cc1c(N2CCN(C(=S)NCc3ccccc3)CC2)nc(-c2ccccc2)c2c1CCCC2	x	x	139.9*	x	x
C[C@@H]1CCCCO[C@@H](CN(C)S(=O)(=O)c2ccc(F)cc2)[C@@H](C)CN([C@H](C)CO)C(=O)c2cc(NS(=O)(=O)c3ccc(Cl)cc3)ccc2O1	112.3*	44.7	72.5	-9.3	-0.0197
COC(=O)c1ccc(C(=O)OC)c(NC(=O)c2cnn3c(C(F)F)cc(-c4ccc(C)cc4)nc23)c1	u	13.6	-9.9	1.2	x
CCc1nc(SCC(=O)OC)c2c3c(sc2n1)CCCC3	25.2	-27.2	15.3	0.9	x
CCCN(CCC)S(=O)(=O)c1ccc(C(=O)Nc2ccc3sc(SC)nc3c2)cc1	x	x	167.9*	x	x
C[C@H](CO)N1C[C@H](C)[C@H](CN(C)Cc2ccc(Oc3ccccc3)cc2)Oc2ccc(N(C)C)cc2CC1=O	-4.2	13.9	28.0	-1.2	0.159
Cc1ccc(S(=O)(=O)Nc2cccc3c2O[C@@H](CN(C)C(=O)NC2CCCCC2)[C@@H](C)CN([C@H](C)CO)C3=O)cc1	100.4*	11.6	-9.1	0.5	1.54
CC(C)n1c(SCC(=O)C(C)(C)C)nc2cc(C(F)(F)F)ccc21	x	x	4.5	x	x
C[C@@H]1CCCCO[C@H](CN(C)S(=O)(=O)c2ccc(F)cc2)[C@@H](C)CN([C@H](C)CO)C(=O)c2cc(NS(=O)(=O)c3ccc(F)cc3)ccc2O1	24.1	18.3	36.6	x	0.0988
C=C(C)C(=O)O[C@H]1[C@H]2C(=C)C(=O)O[C@@H]2C[C@@H](C)/C=C/C(=O)[C@](C)(O)[C@@H]1OC(=O)C(=C)C	107.5*	u	55.9	-10.8	0.477
COc1ccc(S(=O)(=O)Nc2ccc3c(c2)CC(=O)N([C@H](C)CO)C[C@@H](C)[C@H](CN(C)CC2CC2)O3)cc1	-5.7	-6.3	12.4	1.2	3.18*
SMILES	NOMO-1 viab	MITF inhib	U2OS ROS induce	PD-1 reverse act	YB-1 expression
C[C@H](CO)N1C[C@H](C)[C@H](CN(C)Cc2ccc(Cl)c(Cl)c2)Oc2ccc(NC(=O)NC3CCCCC3)cc2CC1=O	99.6*	5.6	20.4	-1.2	0.0659
O=C1/C(=C/c2ccccn2)CC/C1=C\c1ccccn1	134.7*	-2.8	55.8	-3.9	0.209
COc1ccc(NC(=O)Nc2ccc3c(c2)CC(=O)N([C@H](C)CO)C[C@H](C)[C@H](CN(C)S(=O)(=O)c2ccc(C)cc2)O3)cc1	121.6*	39.9	12.2	x	0.187
C=CCNC(=O)[C@@H]1[C@H]2C(=O)O[C@H](c3ccccc3)[C@H](c3ccccc3)N2[C@H](c2ccc(O)cc2)[C@@]12C(=O)N(C(=O)OCCOC)c1ccccc12	x	x	52.7	x	0.0585
Cc1cc(-c2ccccc2)nc(SCc2ccccc2)c1C#N	x	x	1.6	x	x
O=C(N/N=C/c1ccncc1Br)c1ccccc1O	x	x	3.5	x	0.501
CCc1ccc[n+](OC(=O)N(CC)CC)c1	101.6*	5.4	10.5	0.5	-0.368
Cc1ccc(NC(=O)CSc2nc(-c3ccccc3)c(-c3ccccc3)[nH]2)c(C)c1	2.4	10.6	x	x	x
C[C@@H]1CN([C@H](C)CO)C(=O)c2cccc(NC(=O)NC3CCCCC3)c2O[C@H]1CN(C)Cc1ccc(Oc2ccccc2)cc1	114.2*	73.3	u	-4.3	0.448
C[C@@H]1CCCCO[C@@H](CN(C)S(=O)(=O)c2cn(C)cn2)[C@@H](C)CN([C@H](C)CO)C(=O)c2cc(NC(=O)C3CCCCC3)ccc2O1	19.6	-6.4	126.1*	-1.4	-0.681
CC1(C)CC(NC(=O)NC(=O)c2c(F)cccc2F)CC(C)(C)N1	x	x	-9.8	x	x
C[C@H](CO)N1C[C@H](C)[C@H](CN(C)S(=O)(=O)c2cn(C)cn2)Oc2ccc(NC(=O)Nc3ccc(C(F)(F)F)cc3)cc2CC1=O	124.9*	10.3	9.1	x	-0.000944
C[C@@H]1CN([C@@H](C)CO)C(=O)c2cccc(NC(=O)NC3CCCCC3)c2O[C@@H]1CN(C)Cc1ccc(C(=O)Nc2ccccc2N)cc1	128.8*	43.6	9.3	-3.4	-0.285
C[C@@H]1CN([C@H](C)CO)C(=O)Cc2cc(NC(=O)CCN3CCOCC3)ccc2O[C@@H]1CN(C)Cc1ccc(Oc2ccccc2)cc1	11.5	-6.0	87.5*	0.1	-0.0868
FC(F)(F)c1ccc(-c2csc(-c3ccc(-c4csnn4)cc3)n2)cc1	x	x	-8.9	x	x
COc1ccccc1CCNC(=O)c1cc(-c2ccccn2)nc2c(C)c(Cl)ccc12	101.4*	16.4	x	x	x

Screening data from PubChem.
